A number with no mark means an inactive call. Inconclusive results are not listed. The list shows a part of the results. Entries that show only a call come without a potency. Calls of active or inactive are those of the source. Calls come from the whole dose curve; as a rule, active = well fitted curve in the direction sought with a large enough effect; inconclusive = small, poorly fitted or top-dose-only effect, or another doubt; inactive = no such curve, though single readings can be large; an effect the other way counts as inactive or inconclusive.
How the values were obtained:
[1] = molecular target: DNA repair nuclease/redox regulator APEX1 (Homo sapiens) (UniProt P27695); test: Confirmation qHTS Assay for Inhibitors of the Human Apurinic/apyrimidinic Endonuclease 1 (APE1) (AID 2572); details: purified APE1, fluorogenic abasic-site DNA cleavage; note: potency is the fitted concentration of half-maximal effect; nearly all actives have a fitted effect of over 30% in size
Summary of the method: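 Fluorescence gain at 598 nm (Ex 525 nm) reports APE1 cleavage of a TAMRA/BHQ-2-labelled duplex carrying a tetrahydrofuran abasic site, 50 nM final. Activity taken as third-minus-first kinetic read after 15 min compound preincubation, room temperature.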

[2] = molecular target: DNA repair nuclease/redox regulator APEX1 (Homo sapiens) (UniProt P27695); test: qHTS FP-Based Assay for Inhibitors of the Human Apurinic/apyrimidinic Endonuclease 1 (APE1) (AID 2573); details: APE1 binding to TAMRA-labelled double-stranded DNA, fluorescence polarization displacement; series mostly up to 28.5 µM
From the text: The apurinic/apyrimidinic endonuclease APE1 is the primary mammalian enzyme responsible for the removal of abasic (or AP) sites in DNA and functions centrally in the base excision DNA repair (BER) pathway. […] Thus, targeting APE1 could improve the efficacy of current treatment paradigms by promoting selective sensitization or protection of diseased and normal cells, respectively.
In order to gain insight into the mode of action of confirmed APE1 inhibitors, we implemented a miniaturized fluorescence polarization assay designed to report on compounds which competitively displace ds-DNA substrate. The fluorescence polarization assay has been implemented in 384- and 1536-well format for binding of TAMRA-labeled double-stranded DNA probe not containing a quencher. The binding of protein to DNA is inhibited by ATA, a general inhibitor of APE1 activity.
See also related primary fluorogenic assay (AID 2517). […]
Three uL of enzyme were dispensed to 1536-well Greiner black solid bottom plates. […] The plates were immediately transferred into ViewLux High-throughput CCD imager (Perkin-Elmer) in order to measure the reaction progress in kinetic mode (three reads every 60 seconds) using 525 nm excitation and 598 nm emission fluorescence protocol. The fluorescence intensity difference between the third and the first time points was used to compute reaction progress.

[3] = molecular target: Furin (Homo sapiens) (UniProt P09958); test: Furin counterscreen qHTS for Zika virus inhibitors (AID 1347149); details: furin enzymatic counterscreen, fluorogenic substrate; series mostly up to 114 µM; note: nearly all actives have a fitted effect of over 70% in size; note: potency is the fitted concentration of half-maximal effect
Summary of the method: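 Fluorogenic cleavage of BOC-RVRR-AMC (2 microM final, Km ~15 µM) was monitored (ex 340, em 450 nm) at 37C after 15 min RT preincubation of 5 nM furin with compounds in HEPES pH 7.0 buffer with CaCl2 and Triton X-100. Percent inhibition was fitted to a 4-parameter Hill curve.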

[4] = Confirmatory screen GU Rhodamine qHTS for Zika virus inhibitors qHTS (AID 1347157); details: purified enzyme assay, Rhodamine110 substrate fluorescence, 15 min; series mostly up to 114 µM; note: nearly all actives have a fitted effect of over 70% in size; note: potency is the fitted concentration of half-maximal effect
Summary of the method: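 Unlinked NS2B/NS3, 25 nM; Rhod110 peptide, 1.5 microM; compounds, up to 114 microM. Reaction run 15 min at RT in 10 mM Tris-HCl pH 8.0, 0.01% Tween 20; kinetic fluorescence change fitted with a 4-parameter Hill model.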

[5] = system: Zika virus NS2B-NS3 protease (linked); test: 384 well plate NINDS AMC confirmatory qHTS for Zika virus inhibitors (AID 1347163); details: Recombinant NS2B-NS3 protease, Ac-VKTGKR-AMC fluorescence; series mostly up to 1 mM; note: potency is the fitted concentration of half-maximal effect; nearly all actives have a fitted effect of over 50% in size
Summary of the method: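 Linked protease 5/30/60 nM final; cpds up to 1 mM final, ~15 min preinc. Substrate Ac-VKTGKR-AMC 30 microM final. RT, dark, 25 min; FI ex 355/em 460; normalized to no-enzyme/no-inhibitor ctrls.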

[6] = system: Zika virus NS2B-NS3 protease (linked construct); test: 384 well plate NINDS Rhodamine confirmatory qHTS for Zika virus inhibitors (AID 1347164); details: rhodamine-110 peptide substrate fluorescence; series mostly up to 1 mM;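 note: fluorescence from protease cleavage of Ac-LKRR-rhodamine 110 substrate; potency is the fitted concentration of half-maximal effect; nearly all actives have a fitted effect of over 65% in size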
Summary of the method: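 Linked protease at a final 5 nM, 30 nM or 60 nM was preincubated ~15 min with compounds, then given 10 microM Ac-LKRR-Rhodamine 110. Fluorescence (ex 485/em 538 nm) after 25 min in the dark at room temperature.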

[7] = Tertiary RLuc qRT-PCR qHTS assay for Zika virus inhibitors (AID 1347169); details: infected Vero cells, reporter luminescence, 48-72 h; series mostly up to 1.74 µM; note: top concentration of the series differs between compounds; nearly all actives have a fitted effect of over 55% in size
Summary of the method: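 Vero cells (1,000 per well) plated overnight at 37 degrees C, treated with compound in DMSO, then infected with recombinant ZIKV-RLuc (Cambodian) at MOI 1-2 for 48-72 hrs. Live-cell Renilla luciferase substrate added; luminescence read after 1-1.5 hrs.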

[8] = Primary qHTS for small molecule stabilizers of the endoplasmic reticulum resident proteome: Secreted ER Calcium Modulated Protein (SERCaMP) assay (AID 1508630); details: SH-SY5Y GLuc-SERCaMP (Gaussia luciferase released on ER calcium loss) secretion, thapsigargin, luminescence; series mostly up to 38.4 µM
Summary of the method: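 GLuc-SERCaMP-expressing SH-SY5Y cells, pretreated 16 h with compound, are challenged with thapsigargin to empty ER calcium stores; after 4 h, coelenterazine is added directly to the medium and luminescence is imaged.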

[9] = Confirmatory screen NINDS Rhodamine qHTS for Zika virus inhibitors (AID 1347161); details: purified enzyme assay, Rhodamine110 substrate fluorescence, 15 min; series mostly up to 114 µM; note: nearly all actives have a fitted effect of over 60% in size; note: potency is the fitted concentration of half-maximal effect
Summary of the method: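 Rhodamine110-peptide cleavage (1.5 µM substrate) by 25 nM linked NS2B-NS3 enzyme at pH 8.0 (Tris, Tween 20), after 15 min RT preincubation with compounds; 15-min fluorescence change normalized to controls and Hill-fitted.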

[10] = molecular target: Calcium and integrin-binding protein 1 (Homo sapiens) (UniProt Q99828); test: Primary qHTS for Identification of Calcium Integrin Binding Protein 1 (CIB1) Competitor (AID 1508620); details: CIB1-GST / FITC-alphaIIb peptide fluorescence polarization; series mostly up to 114 µM;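 note: GST tagged CIB1 binding a fluorescein labelled alphaIIb integrin peptide tracer; top concentration of the series differs between compounds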
Summary of the method: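 Fluorescence polarization competition: CIB1-GST (1 uM final) preincubated with compound 15 min at room temperature, then FITC-labeled alphaIIb peptide (100 nM final) added for another 15 min. Polarization read at Ex 480/Em 540.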

[11] = Confirmation and Secondary Assay for Modulators of Hemoglobin Beta Chain Splicing at IVS2 654 locus (AID 910); details: HeLa EGFP-654 splicing reporter, GFP fluorescence, 48 h; series mostly up to 46.1 µM;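 note: per-well total GFP intensity by laser scanning cytometry after 2-day treatment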
Summary of the method: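 HeLa cells stably carrying EGFP interrupted by mutant beta-globin IVS2-654 intron (CMV-driven) were treated with compound for 2 days at 37C; corrected splicing was scored as total peak GFP intensity per well (488 nm excitation, 500-520 nm emission).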

[12] = Confirmation and Secondary Assay for Modulators of Hemoglobin Beta Chain Splicing at IVS2 705 locus (AID 930); details: HeLa EGFP-705 splicing reporter, GFP fluorescence, 48 h; series mostly up to 46.1 µM;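 note: HeLa cells stably expressing the EGFP-705 splicing reporter; GFP fluorescence per well restored by corrected splicing of the IVS2-705 intron in EGFP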
Summary of the method: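 First, HeLa EGFP-705 cells are seeded at 500/well in Optimem with 2% FCS and left overnight. Next, compound or DMSO is added for 2 days. Finally wells are laser-scanned and total peak GFP intensity scored.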

Furin (Homo sapiens), sequence (P09958 whole entry, looked up): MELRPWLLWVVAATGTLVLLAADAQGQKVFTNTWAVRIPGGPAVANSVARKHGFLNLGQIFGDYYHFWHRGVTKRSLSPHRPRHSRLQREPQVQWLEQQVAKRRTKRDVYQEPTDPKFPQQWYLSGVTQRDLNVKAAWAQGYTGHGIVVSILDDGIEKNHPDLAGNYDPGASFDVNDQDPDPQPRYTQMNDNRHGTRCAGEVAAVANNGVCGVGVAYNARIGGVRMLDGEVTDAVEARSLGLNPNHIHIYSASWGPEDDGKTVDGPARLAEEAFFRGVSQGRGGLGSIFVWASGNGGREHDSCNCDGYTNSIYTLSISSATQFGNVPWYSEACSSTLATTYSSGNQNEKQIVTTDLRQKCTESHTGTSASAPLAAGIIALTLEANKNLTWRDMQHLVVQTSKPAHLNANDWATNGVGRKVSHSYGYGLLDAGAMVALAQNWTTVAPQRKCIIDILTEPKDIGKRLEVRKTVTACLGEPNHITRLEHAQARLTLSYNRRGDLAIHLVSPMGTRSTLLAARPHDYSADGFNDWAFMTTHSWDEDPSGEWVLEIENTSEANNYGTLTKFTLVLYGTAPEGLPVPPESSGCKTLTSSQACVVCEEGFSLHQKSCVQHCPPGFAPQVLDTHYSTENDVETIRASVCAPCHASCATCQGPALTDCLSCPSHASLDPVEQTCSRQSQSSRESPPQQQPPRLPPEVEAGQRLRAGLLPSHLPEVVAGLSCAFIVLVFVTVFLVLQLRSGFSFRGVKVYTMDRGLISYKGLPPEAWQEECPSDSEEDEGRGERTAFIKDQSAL
Calcium and integrin-binding protein 1 (Homo sapiens), sequence (Q99828 whole entry, looked up): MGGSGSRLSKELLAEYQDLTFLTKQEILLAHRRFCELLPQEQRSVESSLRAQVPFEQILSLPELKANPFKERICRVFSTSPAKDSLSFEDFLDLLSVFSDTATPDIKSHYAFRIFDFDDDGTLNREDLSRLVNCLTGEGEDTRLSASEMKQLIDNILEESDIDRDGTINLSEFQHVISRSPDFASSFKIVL
DNA repair nuclease/redox regulator APEX1 (Homo sapiens), sequence (P27695 whole entry, looked up): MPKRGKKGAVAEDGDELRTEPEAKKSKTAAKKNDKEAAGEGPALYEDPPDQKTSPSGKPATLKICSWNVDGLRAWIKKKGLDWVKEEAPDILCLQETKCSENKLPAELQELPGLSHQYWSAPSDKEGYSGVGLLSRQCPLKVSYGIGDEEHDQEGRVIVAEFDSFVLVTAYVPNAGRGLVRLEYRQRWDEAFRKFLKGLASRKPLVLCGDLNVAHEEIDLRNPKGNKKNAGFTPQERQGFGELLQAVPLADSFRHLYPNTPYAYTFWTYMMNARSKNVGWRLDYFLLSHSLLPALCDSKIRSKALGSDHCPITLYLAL

For `O=c1c(O)c(Br)ccc2c(Br)c(O)c(O)c(O)c12`, the Potency [1] was 0.316 µM (active), the outcome [2] was “inactive” and the Potency [3] was 23.5 µM (active). For the same compound, the Potency [4] was 39.8 µM (active), the Potency [5] was 158 µM (active) and the Potency [6] was 89.1 µM (active). The Potency [7] was “inactive” and the Potency [8] was “inactive”.

In the case of `O=C(CSc1nnc(-c2cccc([S+](=O)([O-])NC3CCCC3)c2)n1-c1ccc(F)cc1)Nc1ccc(C(=O)O)cc1`, the Potency [3] is reported as “inactive”, the Potency [4] is reported as “inactive” and the Potency [9] is reported as “inactive”. For the same compound, the Potency [7] was “inactive”.

In the case of `O=C(Nc1ccc(C(=O)OCc2cc(=O)n3c4c(sc3n2)CCCC4)cc1)c1ccc(Cl)cc1`, the Potency [3] is reported as 46.9 µM (active), the Potency [4] is reported as “inactive” and the Potency [7] is reported as “inactive”.

For `O=C(OCC#CCSc1nnc(-c2cccc3ccccc23)o1)c1ccc(F)c(F)c1`, the Potency [3] was 59.1 µM (active), the Potency [4] was “inactive” and the Potency [9] was “inactive”. For the same compound, the Potency [7] was “inactive” and the outcome [10] was “inactive”.

For `O=C(OCC#CCSc1nnc(-c2cccc3ccccc23)o1)c1cccc(C(F)(F)F)c1`, the Potency [3] was 37.3 µM (active), the Potency [4] was “inactive” and the Potency [9] was “inactive”. For the same compound, the Potency [7] was “inactive” and the outcome [10] was “inactive”.

For `NC(Cc1cc(I)c(Oc2cc(I)c(O)c(I)c2)c(I)c1)C(=O)O` (stereo not drawn), the outcome [11] was “inactive”, the outcome [12] was “inactive” and the Potency [3] was “inactive”. For the same compound, the Potency [4] was 31.6 µM (active), the Potency [9] was 22.4 µM (active) and the Potency [7] was “inactive”.

For `O=C(Nc1ccccc1C(=O)OCc1cc(=O)n2nc(C3CC3)sc2n1)c1ccc(Cl)cc1`, the Potency [3] was 41.8 µM (active), the Potency [4] was “inactive” and the Potency [9] was “inactive”. For the same compound, the Potency [7] was “inactive”.

With `O=C(OCC#CCSc1nnc(-c2cc3ccccc3cc2O)o1)c1ccc(F)cc1` the Potency [3] was 83.5 µM (active), the Potency [4] was “inactive” and the Potency [9] was “inactive”. For the same compound, the outcome [10] was “inactive”.

In the case of `COCCOC(=O)c1c(C)n(S(=O)(=O)c2ccc(C)cc2)c2ccc(NS(=O)(=O)c3ccc(C)cc3)cc12`, the Potency [3] is reported as “inactive”, the Potency [4] is reported as “inactive” and the Potency [9] is reported as “inactive”. The Potency [7] was “inactive”.

In the case of `CCOc1ccc(C(=O)Nc2ccccc2C(=O)OCc2cc(=O)n3nc(C4CC4)sc3n2)cc1`, the Potency [3] is reported as “inactive”, the Potency [4] is reported as “inactive” and the Potency [9] is reported as “inactive”. For the same compound, the Potency [7] was “inactive”.

With `O=C(Nc1ccccc1C(=O)OCc1cc(=O)n2nc(C3CC3)sc2n1)c1cccc(F)c1` the Potency [3] was “inactive”, the Potency [4] was “inactive” and the Potency [9] was “inactive”. The Potency [7] was “inactive”.

With `Cc1csc2nc(COC(=O)c3ccccc3NC(=O)c3ccc(C(C)(C)C)cc3)cc(=O)n12` the Potency [3] was 37.3 µM (active), the Potency [4] was “inactive” and the Potency [9] was “inactive”. For the same compound, the Potency [7] was “inactive”.

With `O=C(OCC#CCSc1nnc(-c2cccc3ccccc23)o1)c1ccc(C(F)(F)F)cc1` the Potency [3] was 41.8 µM (active), the Potency [4] was “inactive” and the Potency [9] was “inactive”. For the same compound, the Potency [7] was “inactive”.

With `CCOc1ccccc1NC(=O)c1ccc2oc(=O)c(S(=O)(=O)c3ccc(F)cc3)cc2c1` the Potency [3] was “inactive”, the Potency [4] was “inactive” and the Potency [9] was “inactive”. For the same compound, the Potency [7] was “inactive”.
